According to PMC3218832:

Biological target: RELARELA (p65 homodimer) (Homo sapiens, UniProt Q04206 1-307)
Assay: protein binding microarray; high values mean tight binding
Details: dsDNA, one strand shown

Chain of RELARELA (p65 homodimer) (Q04206 1-307): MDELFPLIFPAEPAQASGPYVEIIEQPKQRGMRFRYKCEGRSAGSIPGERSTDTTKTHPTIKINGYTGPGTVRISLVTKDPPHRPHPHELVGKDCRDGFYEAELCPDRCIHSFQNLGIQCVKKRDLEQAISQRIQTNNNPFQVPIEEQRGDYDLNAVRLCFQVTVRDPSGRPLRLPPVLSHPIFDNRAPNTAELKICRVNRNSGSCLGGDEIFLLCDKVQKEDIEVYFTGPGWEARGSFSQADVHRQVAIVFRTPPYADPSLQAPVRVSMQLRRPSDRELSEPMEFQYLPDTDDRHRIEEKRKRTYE

Sequence	binding signal
CGGGTTATCCC	1.55 z-score
CAAGGGGTCCT	-0.5 z-score
AGAAGGCCCCT	-0.756 z-score
GGGGTCGCCCC	0.508 z-score
CGAATTCTCCT	-0.00416 z-score
AAGGGAATCCC	2.03 z-score
AAAAGGATCCT	-0.683 z-score
GAAGAGCCCCT	-0.596 z-score
AAGGACGCCCT	-0.995 z-score
CGGATAATCCT	0.536 z-score
CAGAGACCCCC	-1.05 z-score
CAGAACCTCCT	-0.658 z-score
AAGAGGCCCCT	-0.777 z-score
CAAGGAGCCCC	-0.885 z-score
AGAAGGGTCCC	-0.591 z-score
AAAGAATTCCC	2.27 z-score
AAAAATCCCCT	2.27 z-score
AAATATCTCCC	0.144 z-score
CAATTTATCCT	-0.0381 z-score

Sequence	binding signal
GGATGCGTCCT	0.00389 z-score
CAAATAATCCT	-0.308 z-score
AGGGATCTCCC	1.05 z-score
CAATTATCCCC	0.4 z-score
AAATACACCCC	-0.0111 z-score
AGGAAGCCCCC	0.317 z-score
GAAGGAACCCT	-0.526 z-score
AGAAACTTCCC	2.01 z-score
CGGTACATCCC	0.722 z-score
GAAATCGCCCC	0.357 z-score
AGATTATCCCT	0.0615 z-score
GAATTAGTCCT	0.155 z-score
AAAAGAATCCC	0.306 z-score
CGAGGCACCCT	-1.09 z-score
CAGAATTCCCC	3.2 z-score
AAGATGCCCCC	0.101 z-score
GAGAACTCCCC	0.725 z-score
GGGTACTCCCC	1.34 z-score
GAAAGAATCCT	-0.654 z-score

Biological target: p50p50 homodimer (Homo sapiens, UniProt P19838 7-356)
Sequence (P19838 7-356): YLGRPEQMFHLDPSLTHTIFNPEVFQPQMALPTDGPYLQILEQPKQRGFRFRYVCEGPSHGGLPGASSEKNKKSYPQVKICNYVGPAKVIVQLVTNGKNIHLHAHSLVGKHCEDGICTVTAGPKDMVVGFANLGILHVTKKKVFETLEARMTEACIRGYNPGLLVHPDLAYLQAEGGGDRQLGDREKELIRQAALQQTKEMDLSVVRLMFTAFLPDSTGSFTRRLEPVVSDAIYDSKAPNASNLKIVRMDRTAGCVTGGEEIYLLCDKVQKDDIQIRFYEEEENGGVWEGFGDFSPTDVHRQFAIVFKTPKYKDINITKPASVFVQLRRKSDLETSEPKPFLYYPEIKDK
Assay: as above
Details: dsDNA, one strand shown

Sequence	binding signal
CGGGTTATCCC	0.247 z-score
CAAGGGGTCCT	-0.988 z-score
AGAAGGCCCCT	0.412 z-score
GGGGTCGCCCC	0.472 z-score
CGAATTCTCCT	-1.08 z-score
AAGGGAATCCC	0.857 z-score
AAAAGGATCCT	-1.24 z-score
GAAGAGCCCCT	1 z-score
AAGGACGCCCT	-2.2 z-score
CGGATAATCCT	-1.31 z-score
CAGAGACCCCC	0.706 z-score
CAGAACCTCCT	-1.31 z-score
AAGAGGCCCCT	0.359 z-score
CAAGGAGCCCC	0.241 z-score
AGAAGGGTCCC	-0.215 z-score
AAAGAATTCCC	1.08 z-score
AAAAATCCCCT	1.6 z-score
AAATATCTCCC	0.445 z-score
CAATTTATCCT	-0.676 z-score

Sequence	binding signal
GGATGCGTCCT	-1.17 z-score
CAAATAATCCT	-0.88 z-score
AGGGATCTCCC	0.595 z-score
CAATTATCCCC	1.12 z-score
AAATACACCCC	0.252 z-score
AGGAAGCCCCC	1.14 z-score
GAAGGAACCCT	-1.31 z-score
AGAAACTTCCC	0.652 z-score
CGGTACATCCC	0.342 z-score
GAAATCGCCCC	0.544 z-score
AGATTATCCCT	0.543 z-score
GAATTAGTCCT	-1.6 z-score
AAAAGAATCCC	0.444 z-score
CGAGGCACCCT	-1.16 z-score
CAGAATTCCCC	1.49 z-score
AAGATGCCCCC	1.09 z-score
GAGAACTCCCC	1.15 z-score
GGGTACTCCCC	0.682 z-score
GAAAGAATCCT	-1.19 z-score

Biological target: T1, p52p52 homodimer (Homo sapiens, UniProt Q00653 4-332)
T1 sequence: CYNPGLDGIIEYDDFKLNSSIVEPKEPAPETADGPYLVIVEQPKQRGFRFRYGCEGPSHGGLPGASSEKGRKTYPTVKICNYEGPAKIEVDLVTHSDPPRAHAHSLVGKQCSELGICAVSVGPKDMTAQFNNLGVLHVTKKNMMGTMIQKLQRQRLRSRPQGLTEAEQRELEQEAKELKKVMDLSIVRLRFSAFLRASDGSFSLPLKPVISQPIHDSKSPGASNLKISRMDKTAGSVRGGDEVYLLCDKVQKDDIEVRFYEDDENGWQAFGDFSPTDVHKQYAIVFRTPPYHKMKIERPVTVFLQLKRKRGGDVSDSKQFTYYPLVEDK
Assay: as above
Details: dsDNA, one strand shown

Sequence	binding signal
CGGGTTATCCC	1.5 z-score
CAAGGGGTCCT	-0.106 z-score
AGAAGGCCCCT	0.0419 z-score
GGGGTCGCCCC	2.74 z-score
CGAATTCTCCT	-0.594 z-score
AAGGGAATCCC	2.29 z-score
AAAAGGATCCT	-0.703 z-score
GAAGAGCCCCT	0.626 z-score
AAGGACGCCCT	-0.8 z-score
CGGATAATCCT	-0.659 z-score
CAGAGACCCCC	0.0929 z-score
CAGAACCTCCT	-0.791 z-score
AAGAGGCCCCT	-0.0334 z-score
CAAGGAGCCCC	-0.0311 z-score
AGAAGGGTCCC	0.0384 z-score
AAAGAATTCCC	1.36 z-score
AAAAATCCCCT	3.18 z-score
AAATATCTCCC	0.105 z-score
CAATTTATCCT	-0.566 z-score

Sequence	binding signal
GGATGCGTCCT	-0.665 z-score
CAAATAATCCT	-0.501 z-score
AGGGATCTCCC	2.05 z-score
CAATTATCCCC	1.04 z-score
AAATACACCCC	0.0531 z-score
AGGAAGCCCCC	1.3 z-score
GAAGGAACCCT	-0.566 z-score
AGAAACTTCCC	0.45 z-score
CGGTACATCCC	1.69 z-score
GAAATCGCCCC	0.298 z-score
AGATTATCCCT	0.486 z-score
GAATTAGTCCT	-0.565 z-score
AAAAGAATCCC	0.44 z-score
CGAGGCACCCT	-0.572 z-score
CAGAATTCCCC	2.61 z-score
AAGATGCCCCC	0.461 z-score
GAGAACTCCCC	1.06 z-score
GGGTACTCCCC	3.13 z-score
GAAAGAATCCT	-0.601 z-score

Biological target: RELA (p65) subunit of heterodimer;p50 subunit (Homo sapiens;Homo sapiens, UniProt Q04206;P19838 1-307;7-356)
Sequence (Q04206 1-307, chain 1 of 2): as the sequence (Q04206 1-307) above
Sequence (P19838 7-356, chain 2 of 2): as the sequence (P19838 7-356) above
Assay: as above
Details: dsDNA, one strand shown

Sequence	binding signal
CGGGTTATCCC	0.634 z-score
CAAGGGGTCCT	-1.06 z-score
AGAAGGCCCCT	0.306 z-score
GGGGTCGCCCC	1.36 z-score
CGAATTCTCCT	-0.48 z-score
AAGGGAATCCC	1.16 z-score
AAAAGGATCCT	-1.11 z-score
GAAGAGCCCCT	0.604 z-score
AAGGACGCCCT	-0.915 z-score
CGGATAATCCT	-1.04 z-score
CAGAGACCCCC	0.407 z-score
CAGAACCTCCT	-0.921 z-score
AAGAGGCCCCT	-0.301 z-score
CAAGGAGCCCC	-0.1 z-score
AGAAGGGTCCC	-0.173 z-score
AAAGAATTCCC	1.57 z-score
AAAAATCCCCT	2.55 z-score
AAATATCTCCC	0.12 z-score
CAATTTATCCT	-0.744 z-score

Sequence	binding signal
GGATGCGTCCT	-1.04 z-score
CAAATAATCCT	-0.911 z-score
AGGGATCTCCC	1.2 z-score
CAATTATCCCC	1.31 z-score
AAATACACCCC	0.224 z-score
AGGAAGCCCCC	1.61 z-score
GAAGGAACCCT	-0.887 z-score
AGAAACTTCCC	0.846 z-score
CGGTACATCCC	0.384 z-score
GAAATCGCCCC	0.401 z-score
AGATTATCCCT	0.262 z-score
GAATTAGTCCT	-0.821 z-score
AAAAGAATCCC	0.389 z-score
CGAGGCACCCT	-1.04 z-score
CAGAATTCCCC	2.25 z-score
AAGATGCCCCC	0.893 z-score
GAGAACTCCCC	1.34 z-score
GGGTACTCCCC	1.82 z-score
GAAAGAATCCT	-1.12 z-score
